A selection: hits, their analogues and other compounds. The true share with any hit is near 3.6%.
Nrf2 activator – qHTS of Nrf2 Activators | AID 624171, 2012 | Potency, µM (highest dose often 46.1 µM), for the others: at the top dose activation, actives largely listed as activators | AREc32 ARE-luciferase reporter (MCF7-derived line), luminescence, 24 h | actives 0.31% (n = 410,000); also: % of control where 0% means no effect; nearly all actives have a fitted effect of over 65% in size
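Reporter line AREc32 (ARE-Fluc), seeded overnight in OPTI-MEM with 5% FBS; compound pin-transferred, 24 hr at 37 deg C, 5% CO2; luminescent read-out.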
Nrf2 block – Nrf2 qHTS screen for inhibitors; A549 ARE-Fluc reporter, luciferase luminescence, 18-24 h; Potency, µM (series often up to 46 µM), for the others: top-dose activity change, negative = inhibition, usual class: inhibitors; actives 2.1% (n = 360,000); also: % is scaled to controls: 0 for no effect and ±100 for the full control effect; nearly all actives have a fitted effect of over 60% in size
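Concentration-response testing used A549 ARE_Fluc cells at 5000 cells/well. Following an 18-24 h compound incubation, viability was read by fluorescence (Ex 405/Em 525) and luciferase output by luminescence.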
A549 tox – Nrf2 qHTS screen for inhibitors: counterscreen for cytotoxicity. A549 ARE-Fluc cells, CellTiter-Fluor viability, 18-24 h. Potency, µM (titrated, usually from 46 µM), for the others: top-dose activity change, negative = cytotoxicity, actives largely listed as inhibitors. actives 0.16% (n = 390,000). AID 504648, 2011; also: % is scaled to controls: 0 for no effect and ±100 for the full control effect
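Cytotoxicity counterscreen: CellTiter-Fluor fluorescence was measured in A549 ARE_Fluc cells after 18-24 h of compound exposure in a concentration series. The subsequent BugLite luminescent read reports ARE-luciferase activity.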
HepG2 viability – qHTS for Inhibitors of TGF-b: Cytotox Counterscreen. AID 588856, 2011. HepG2 CAGA-GFP viability, ATP luminescence, 18 h. actives 0.76% (n = 410,000). Potency, µM (top dose mostly 46.1 µM), for inactives: at the top dose activity change, negative = cytotoxicity, most hits filed as cytotoxic
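CellTiter-Glo luminescence gave cytotoxicity after 18 hours at 37 degrees C. The cells were HepG2 CAGA-GFP in 1% FBS DMEM, stimulated with 500 pg/mL TGF-beta after compound addition. %Activity was normalised to no-cell wells (complete cell-killing) and DMSO (no toxicity), and curves were fitted and classified.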
TGFb inhibitor – qHTS for Inhibitors of TGF-b | HepG2 CAGA-GFP TGF-b/SMAD3 reporter, GFP fluorescence, 18 h; TGF-beta stimulated, 500 pg/mL final | Potency, µM (series often up to 46.1 µM), inactives show at the top dose activity, negative = inhibition, actives largely listed as inhibitors | actives 1.2% (n = 410,000); also: % is scaled to controls: 0 for no effect and ±100 for the full control effect; nearly all actives have a fitted effect of over 65% in size
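Inhibition of TGF-beta-driven CAGA-GFP reporter expression in HEPG2 cells is measured by cellular GFP fluorescence after 18 h stimulation with 500 pg/mL recombinant TGF-beta in 1% FBS medium at 37 degrees C.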
* = called active by the depositor; ? = inconclusive; / = no result shown; ! = not active in a repeat; [ ] = another dose, or the depositor's remark. Calls follow the shape of the dose curve; as a rule, active = well fitted curve in the direction sought with a large enough effect; inconclusive = small, poorly fitted or top-dose-only effect, or another doubt; inactive = no such curve, though single readings can be large; an effect the other way counts as inactive or inconclusive. Potency is read from the fitted curve at half-maximal effect.

SMILES	Nrf2 activator	Nrf2 block	A549 tox	HepG2 viability	TGFb inhibitor
CCCCOc1ccc(-c2cc(C(=O)NNC(=S)NCC)c3ccccc3n2)cc1	0%	/	?	8.9µM*	?
O=C(NNc1ccccc1Br)C(O)(c1cccc(C(F)(F)F)c1)c1cccc(C(F)(F)F)c1	-2%	?	?	-103%	7.9µM*
COC(=O)c1ccc(C2SCC(=O)N2Cc2ccccc2)cc1 (stereo unspecified)	0%	2%	-4%	4%	0%
COc1cc2c(cc1OC)C(c1ccc(-c3ccccc3Cl)o1)=NCC2	-1%	/	1%	-113%	?
Cc1ccc(-c2nc(-c3ccccn3)no2)cc1	-2%	2.1µM*	-1%	13µM*	-1%
Cc1ccc(Oc2nnc(-c3cccs3)c3ccccc23)cc1C	1%	18µM*	-8%	27%	-2%
COc1ccccc1-c1noc(CCCC(=O)N2CCOCC2)n1	0%	2%	21%	7%	1%
CCn1nc(C(=O)NCC2COc3ccccc3O2)c2ccccc2c1=O (stereo unspecified)	8%	?	-13%	-30%	-21%
NC(N)=N/N=C/c1cc([N+](=O)[O-])ccc1O	0%[9.22 µM]	-8%	?	-1%	-2%
CCOc1ccc(CNC(=O)Cn2c(=O)c3cccn3c3ccccc32)cc1	0%	16µM*	-14%	-1%	1%
Cc1cccc(N2CCN(C(=O)CCN3C(=S)NC(C)(C)CC3C)CC2)c1C (stereo unspecified)	0%	-24%	-6%	-1%	-12%
O=C(O)c1cc(O)c2c(c1)[C@H]([C@H]1c3cc(C(=O)O)cc(O)c3C(=O)c3c(O[C@@H]4O[C@H](CO)[C@@H](O)[C@H](O)[C@H]4O)cccc31)c1cccc(OC3O[C@H](CO)[C@@H](O)[C@H](O)[C@H]3O)c1C2=O (stereo partly specified)	-1%	?	16µM*	-34%	?
O=C(NCc1cn2ccccc2n1)c1ccccc1	3%	20%	1%	-6%	-13%
CCCCCn1nc(C(=O)OCC(=O)c2c(N)n(C)c(=O)n(C)c2=O)c2ccccc2c1=O	0%	-24%	-7%	-12%	8%
O=C(Nc1ccc2c(c1)OCCO2)c1ccccn1	0%	?	-5%	-1%	0%
COC(=O)C1=C(C)N(Cc2ccc(C)cc2)C(=O)/C1=C\c1cc(OC)c(OC)c(OC)c1	?	?	-12%	16µM*	?
CCOc1ccc(S(=O)(=O)N2CCOCC2)cc1NC(=O)CSCC(=O)Nc1ccc(C)cc1	0%	-1%	-5%	3%	-2%
CCOc1ccccc1NC(=O)N1CCC(NC(=O)c2cccc(C)c2)CC1	0%	10%	-8%	-2%	-18%
Cc1ncoc1C(=O)N1CCCC(C(=O)c2cccc(OC(C)C)c2)C1 (stereo unspecified)	-1%	9%	-1%	5%	4%
Cn1c(N)c(C(=O)COC(=O)c2cccnc2Cl)c(=O)n(C)c1=O	1%	2%	-1%	2%	4%
Oc1ccc(/C=N/Nc2nc(-c3cccnc3)nc3ccccc23)c(O)c1	-1%	21µM*	-13%	-42%	?
CCOc1ccc(CCNC(=O)CSc2cc(=O)n(C)c3ccccc23)cc1OCC	0%	-19%	6%	-45%	-3%
CC1(C)CC(=O)C/C(=N\NC(=O)Cc2ccccc2)C1	4%	?	4%	21%	11%
COc1ccc(CCNC(=O)CSc2ncc(C(=O)Nc3ccccc3)c(=O)n2C)cc1	3%	?	13%	-18%	17%
CCn1nnnc1NCc1ccc(OCc2ccc(F)cc2Cl)c(OC)c1	0%	21µM*	-7%	2%	2%
SMILES	Nrf2 activator	Nrf2 block	A549 tox	HepG2 viability	TGFb inhibitor
COc1ccc(-c2ccc(-c3cc(=O)oc4cc(OC)c(OC)c(OC)c34)cc2)cc1OC	4%	?	-1%	-17%	-28%
Cc1nnc(N2CCCC(C(=O)NCc3ccccc3)C2)c2nn(-c3ccccc3)c(C)c12 (stereo unspecified)	1%	-6%	-3%	2%	-2%
C=CCSC1=N/C(=C\C=C\c2ccco2)C(=O)S1	13µM*	-2%	-19%	-18%	?
COc1cc(O)ccc1-c1nc2ccc(Br)cn2c1Nc1ccccc1C	-6%	-12%	-12%	16µM*	?
COc1ccc(NC(=O)CSc2ccc3c4c(cccc24)C(=O)c2ccccc2-3)cc1	4%	10µM*	?	0%	36%
COc1cc(C=C2Cc3ccccc3C2=O)cc(OC)c1OC	7.1µM*	/	/	-9%	-14%
CCCCC[C@H]1CN(CCCC)C(=O)[C@@H]1CC(=O)NCc1ccc(OC)cc1	-1%	-12%	-6%	-19%	?
COc1cccc(-c2ccc3ncnc(NCc4ccc5c(c4)OCO5)c3c2)c1	0%	16µM*	-19%	-19%	?
CN(C)CCCN(C(=O)c1ccc(C(=O)c2ccccc2)cc1)c1nc2cc3c(cc2s1)OCO3	-1%	-9%	-6%	11µM*	?
CN(Cc1ccccc1)C(=O)c1ccc(Nc2nc(C(N)Cc3ccccc3)cs2)nc1 (stereo unspecified)	-3%	/	/	16µM*	?
COC(=O)c1ccc(-c2ccc(C3C4C=CCC(C)C4C(=O)N3Cc3ccccc3)c(F)c2)cc1 (stereo unspecified)	/	10µM*	-13%	-4%	-14%
Clc1cccc(CN2CCc3c([nH]c4ccccc34)C2)c1	0%	24%	3%	-19%	-15%
N=C(N)SCc1cn(-c2ccccc2)nc1-c1ccc(Br)cc1	-2%	18%	2%	11µM*	?
Cc1ccc(OCCn2c(CNc3cccc(C)c3)nc3ccccc32)cc1	7%	-6%[9.27 µM]	-3%	-35%	13µM*
CC[C@H](CO)Nc1nc(Nc2cccc(Cl)c2)c2ncn(C(C)C)c2n1	-6%	?	?	-50%	20µM*
Nc1c(Br)cc(/C=C/c2ccnc3ccccc23)cc1Br	/	/	/	-27%	?
CCN(Cc1ccccc1)S(=O)(=O)c1ccc(C(=O)Nc2nnc(-c3ccccc3OC)o2)cc1	0%	13µM*	-22%	11%	0%
CC(=O)Nc1ccc(Nc2nc(-c3ccccc3)nc3ccccc23)cc1	0%	?	-10%	-29%	0%
COc1cc([C@H]2c3[nH]c4ccccc4c3C[C@H]3C(=O)N4[C@@H](c5cc(OC)c(OC)c(OC)c5)c5[nH]c6ccccc6c5C[C@H]4C(=O)N23)cc(OC)c1OC	1%	-17%	-10%	14µM*	?
CCOc1ccc(CN(C)CC(O)COC(c2ccc(OC)cc2)c2ccc(OC)cc2)cc1 (stereo unspecified)	5%	7%	-5%	-184%	?
